# Source: PubChem BioAssay AID504895 (National Center for Advancing Translational Sciences (NCATS), 2011)
# Records with an inconclusive call do not appear. Unmarked numbers belong to inactive results. Calls come from the whole dose curve; as a rule, active = well fitted curve in the direction sought with a large enough effect; inconclusive = small, poorly fitted or top-dose-only effect, or another doubt; inactive = no such curve, though single readings can be large or run the other way.
# Target: Protein phosphatase EYA2 (Homo sapiens) (UniProt O00167)
# Sequence (O00167 whole entry, looked up): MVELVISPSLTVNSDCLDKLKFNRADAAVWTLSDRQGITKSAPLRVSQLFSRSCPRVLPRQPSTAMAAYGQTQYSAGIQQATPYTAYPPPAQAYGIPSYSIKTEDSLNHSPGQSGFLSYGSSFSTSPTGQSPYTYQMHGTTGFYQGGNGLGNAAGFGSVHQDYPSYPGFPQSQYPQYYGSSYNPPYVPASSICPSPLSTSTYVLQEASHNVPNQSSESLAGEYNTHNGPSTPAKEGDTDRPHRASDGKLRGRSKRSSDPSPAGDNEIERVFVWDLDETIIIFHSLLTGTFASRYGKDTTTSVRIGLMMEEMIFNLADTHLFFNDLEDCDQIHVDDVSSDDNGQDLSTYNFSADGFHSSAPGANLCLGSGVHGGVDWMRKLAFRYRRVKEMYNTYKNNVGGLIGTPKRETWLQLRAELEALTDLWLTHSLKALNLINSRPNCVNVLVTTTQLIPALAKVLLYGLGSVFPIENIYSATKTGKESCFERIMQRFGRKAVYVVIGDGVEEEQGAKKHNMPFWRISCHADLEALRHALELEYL
# Test: Inhibitors of Eya2ED: Hit Confirmation in Primary Screen
# Details: Recombinant Eya2ED, OMFP fluorescence phosphatase assay; series mostly up to 76.9 µM; activity change, negative = inhibition: at the top concentration
# Source text: The Eya proteins (Eya1-4) were originally identified as essential co-activators of the Six1 transcription factor. […] Knockdown of Six1 decreases cancer cell proliferation and metastases in several different cancer models. […] A fluorescence-based HTS assay has been perfomed against the Molecular Libraries Small Molecule Repository (MLSMR) and has the AID 488837 in this database. After completion of the primary screen, hits were re-ordered and tested again in the primary screen in a 12 point titration. NIH Chemical Genomics Center [NCGC] NIH Molecular Libraries Probe Centers Network [MLPCN] MLPCN Grant: DA030559-01 Assay Submitter (PI): Rui Zhao, University of Colorado, Denver
# The Eya2 enzyme was kindly provided by the laboratory of Dr. Rui Zhao. The 3-O-methyl-fluorescein phosphate (OMFP) substrate and all buffer reagents were purchased from Sigma Aldrich. qHTS Assay Setup: 1. Buffer- 50 mM HEPES pH 7.5, 50 mM NaCl, 5 uM MgCl2, 0.05% BSA, 1 mM DTT. 2. OMFP Stock- 10 mM solution prepared in 100% DMSO and stored in single use aliquots at -20C. Assay Procedure- 1. Dispense 1.5 ul per well of Eya2 at 0.2 uM in black medium binding 1536 well Greiner plate 2. Transfer 23 nl of compound and control compound (EGTA) to plate 3. Incubate at ambient for 10 minutes 4. Dispense 1.5 ul per well of OMFP at 50 uM 5. Incubate at ambient for 10 minutes 6. Read on ViewLux using Excitation = 485 nm, Emission = 525 nm
row,SMILES,"activity change, negative = inhibition"
1,O=c1[nH]c(=O)n(C2CCCCC2)c(O)c1C1NCCc2ccccc21 (stereo not given),-5.77%
2,O=[N+]([O-])c1ccc(N2CCCC2)c2ccncc12,-9.57%
3,O=C(O)C1C2CCC(O2)C1C(=O)Nc1cccc(Br)c1 (stereo not given),8.6%
4,Cn1c(O)c(/C=N/NC(=O)c2ccncc2)c(=O)n(C)c1=S,-13.9%
5,CCOC(=O)c1ccc(N=C(CC)c2c(O)n(C)c(=O)n(C)c2=O)cc1,-16%
